± gives the standard deviation.
What follows are sequences tested on EfPiwi piRISC loaded with L1MC piRNA (26 nt) (assay: pre-steady-state target cleavage rate (min^-1); auxiliary factor: none (no Gtsf1); guide: L1MC piRNA 5'p-UAACUAAAUACUAUGCAAGCUGUAGG; MIWI and MILI are mouse PIWI proteins and EfPiwi is from a freshwater sponge; tags in brackets are library labels; higher = faster piRNA-guided slicing of the target).
Description: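 Cleave-'n-Seq: a library of target RNAs (target site in constant flanks) at […] was incubated with 1 nM active freshwater sponge Ephydatia fluviatilis Piwi piRISC (synthetic 5'-monophosphorylated piRNA guide) with or without 500 nM EmGtsf1 at 33 °C for 1 min to 16 h. Uncleaved targets were sequenced and the pooled three trials fitted to a burst-and-steady-state model to give the pre-steady-state cleavage rate (min^-1). Sequence is the target site only. Fits with R² ≤ 0 are excluded.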

| Sequence | pre-steady-state target cleavage rate |
| --- | --- |
| UCCUCCUACAGCUUGCAUUCUAUUUUCAAA | < 0.0001 |
| UCCUGGAACAGCUUGCAUUCUAUUUACAAA | < 0.0001 |
| UCCUGGAUGUCGAAGCAUAGUUUUUACUUA | < 0.0001 |
| UCCUGGUACAGCUUGGUUAGUAUUUAGAAA | < 0.0001 |
| UCCUGGAUGUCGAACGUAUGUAUUUGAGUUA | < 0.0001 |
| UCCUGGAUGUCGAAGCAUAGUAUAUACUUA | < 0.0001 |
| UCCUGCUACAGCUUCGUUAGUAUUUUCAAA | < 0.0001 |
| UCCUGGAUGUCGAAGCAUAGUUAAAUCAAA [g10:g16:cont:t1A] | < 0.0001 |
| UCCUGGAUGUCGAACGUAUCUAUUUAUUUA | < 0.0001 |
| UCCUGGAUGUCGAACGUAUCUAUUUAAUUA | < 0.0001 |
| UCCUGGAUGUCGAACGAAGUAUUUAGUUA | < 0.0001 |
| UCCUGGAUGUCGAUGCAUAGGAUUUAGUUA | < 0.0001 |
| UCCUGGAUCAGCUUGCAUAGUAUUUACGUUA | 0.011 ± 0.006 |
| UCCUGGAUGUCGAACGUAUGUAUUUAGUUU [g2:g11:cont:t1U] | < 0.0001 |
| UCCUGGAUGAGCUUGCAUCAGUAUUUAGUUA | < 0.0001 |
| UCCUGGAUGAGCUUGCAUAGUACUUUAGUUA | 0.00423 ± 0.0036 |
| UCCUGGAUGUCGUUGCAUAGAUUUAGUUA | < 0.0001 |
| UCCUGGAUCUGCUUGCAUAGUAAUUAGUUA | 0.0241 ± 0.0099 |
| UCCUGCUACAGCUUGCAUAUGUAUUUAGUUA | < 0.0001 |
| UCCUGGAUGUCGAACGUAUGUAUUUAGUAA | < 0.0001 |

| Sequence | pre-steady-state target cleavage rate |
| --- | --- |
| UCCUGGAUGUCGAACGUUAAUAUUUAGUUA | < 0.0001 |
| UCCUGGAUGUCGAACGUUAGUAAAUAGUUA | < 0.0001 |
| UCCUGGAUGUCGAACGUUUGUAAUUAGUUA | < 0.0001 |
| UCCUGGAUGUCGAACCAUACGUAUUUAGUUA | < 0.0001 |
| UCCUGGAUGUCGAAGGAUAGUAUUUUGUUA | < 0.0001 |
| UCCUGGAUGUCGAUGGAUAGAAUUUAGUUA | < 0.0001 |
| UCCUGGAUGUCCUUCGAUAGUAUUUAGUUA | < 0.0001 |
| UCCUGGUACAGCUUGCAUAGAAUUUACUUA | < 0.0001 |
| UCCUGGAUGUGCUUGCAUAGUCUUUAGUUA | 0.00821 ± 0.0047 |
| UCCUGGAUGUCGAACCUUAGUAUUUAGUUA | < 0.0001 |
| UCCUGGAUGUCGAAGCUUAGUAUUUAGUAA | < 0.0001 |
| UCCUGGAUGUCCUUGCAUAGUAUUUCAGUUA | < 0.0001 |
| UCCUGGAUGUCGAACGUUAGUAAUUAGUAA | < 0.0001 |
| UCCUGGUGACAGCUUGCAUAGUAUUUAGUUA | 0.0577 ± 0.023 |
| UCCUGGAUGUCGAACGUUAGUAUUUAUGUUA | < 0.0001 |
| UCCUCCUACAGCUUCCAUAGUAUAUAGUUA | < 0.0001 |
| UCCUGGAACAGCUUCCAUAGUAUUAAGUUA | < 0.0001 |
| UCCUGGAUGAGCUUGCAUAGUUUUUAGAUA | < 0.0001 |
| UCCUCCUACAGCUUCGUUAGUAUUUAGAAA | < 0.0001 |
| UCCUGGAUCAGCUUGCAUAGUAGUUUAGUUA | 0.011 ± 0.0045 |

— the supplement of paper PMC10338343
